Experimental data reported in PubChem BioAssay AID1053133 (Broad Institute, 2014).
Values joined by “and” are separate entries in the source; they are usually repeats but may differ in a detail not shown here. Identical values can stand only once. The whole screen tested about 89,000 compounds, of which about 10 (0.01%) were called active. About 10% were inconclusive and are not listed. No stated cut-off is given here; in the data, active means activity change below about -37% (passing the limit was not always enough); inconclusive means no clear call, values can overlap the other calls; tested in A549 cells. A selection follows.

Assay: blocks a specific stage of Vaccinia orthopoxvirus infection, primary screen, cell-based, single point (AID 1053133)
Settings: Vaccinia-infected cells, mCherry/Venus stage reporter fluorescence, stronger effect = lower value, concentration not given here; activity change (Venus): measured here: Venus reporter, other viral stage
In the case of `Cc1ccc(F)cc1S(=O)(=O)N[C@@H]1CCN(Cc2ccc(-c3ccccc3)cc2)C1`, the activity change (Venus) is reported as -24.3% and the activity change (mCherry) is reported as -23.2% (inactive).
In the case of `C[C@@H](NC(=O)C[C@H]1C[C@@H]2c3cc(NC(=O)Nc4ccccc4F)ccc3O[C@@H]2[C@H](CO)O1)c1ccccc1`, the activity change (Venus) is reported as 0.165% and the activity change (mCherry) is reported as 4.14% (inactive).
In the case of `O=C(C[C@@H]1C[C@H]2c3cc(NC(=O)NC4CCCCC4)ccc3O[C@H]2[C@H](CO)O1)NCc1ccncc1`, the activity change (Venus) is reported as 10.9% and the activity change (mCherry) is reported as -4.22% (inactive).
In the case of `COc1ccccc1NC(=O)N(C)C[C@H]1Oc2cc(Br)ccc2S(=O)(=O)N([C@H](C)CO)C[C@@H]1C`, the activity change (Venus) is reported as -7.91% and 3.04% and the activity change (mCherry) is reported as -12.3% (inactive) and -2.64% (inactive).
With `O=C(C[C@@H]1CC[C@@H]2[C@H](COC[C@H](O)CN2C(=O)C2CC2)O1)NCc1ccncc1` the activity change (Venus) was -2.42% and the activity change (mCherry) was 0.733% (inactive).
With `COCC#Cc1ccc2c(c1)O[C@@H](CN(C)C(=O)Nc1ccccc1F)[C@H](C)CN([C@H](C)CO)S2(=O)=O` the activity change (Venus) was 11.6% and the activity change (mCherry) was 9.91% (inactive).
For `CN1C(=O)c2cc(NC(=O)c3ccccc3)ccc2OC[C@H]2O[C@@H](CC(=O)O)CC[C@@H]21`, the activity change (Venus) was 4.29% and the activity change (mCherry) was 9.5% (inactive).
For `O=C(c1ccccn1)N1CC2(C1)[C@H](c1ccccc1)[C@H](CO)N2C(=O)C1CCCC1`, the activity change (Venus) was -9.04% and the activity change (mCherry) was -13.9% (inactive).
With `Cc1noc(C)c1NC(=O)N[C@@H]1CC[C@H](CC(=O)Nc2ccccc2)O[C@H]1CO` the activity change (Venus) was 10.3% and the activity change (mCherry) was 4.56% (inactive).
In the case of `COc1ccc2c3c([nH]c2c1)[C@@H](CO)N(C(=O)c1cccc(F)c1)CC31CN(C(C)=O)C1`, the activity change (Venus) is reported as -6.3% and the activity change (mCherry) is reported as 16.8% (inactive).
With `CCC(=O)Nc1ccc2c(c1)OC[C@@H](C)N(Cc1ccccn1)C[C@H](C)[C@@H](OC)CN(C)C2=O` the activity change (Venus) was 5.46% and the activity change (mCherry) was 6.05% (inactive).
In the case of `C[C@@H]1CN([C@H](C)CO)S(=O)(=O)c2ccc(C#CCC3CCCC3)cc2O[C@H]1CN(C)Cc1ccc(C(=O)O)cc1`, the activity change (Venus) is reported as -4.35% and the activity change (mCherry) is reported as 11.2% (inactive).
In the case of `O=C(C[C@H]1CC[C@@H]2[C@H](COC[C@@H](O)CN2CC2CC2)O1)NCC1CC1`, the activity change (Venus) is reported as 15.8% and the activity change (mCherry) is reported as 11.7% (inactive).
With `C[C@H](CO)N1C[C@H](C)[C@@H](CN(C)C(=O)Nc2ccc3c(c2)OCO3)OCCCC[C@H](C)Oc2ccc(NS(=O)(=O)c3cn(C)cn3)cc2C1=O` the activity change (Venus) was 3.74% and the activity change (mCherry) was 11.2% (inactive).
For `CO[C@H]1CN(C)C(=O)c2ccc(NC(=O)c3cc(C)on3)cc2OC[C@@H](C)NC[C@@H]1C`, the activity change (Venus) was 4.97% and the activity change (mCherry) was 2.62% (inactive).
For `CCCc1cn(CC[C@H]2CC[C@@H](NS(=O)(=O)c3ccccc3Cl)[C@@H](CO)O2)nn1`, the activity change (Venus) was 1.1% and the activity change (mCherry) was 5.97% (inactive).
In the case of `CCNC(=O)[C@H]1[C@H](CO)[C@H]2Cn3c(ccc(/C=C/c4ccccc4)c3=O)[C@@H]1N2C(=O)C1CCC1`, the activity change (Venus) is reported as 12.9% and the activity change (mCherry) is reported as 11.2% (inactive).
In the case of `O=C(C[C@H]1C=C[C@@H](NC(=O)C2CCOCC2)[C@@H](CO)O1)NCC1CCCCC1`, the activity change (Venus) is reported as 1.03% and the activity change (mCherry) is reported as 8.68% (inactive).
With `O=C(CC1CC1)Nc1ccc2c(c1)[C@@H]1C[C@@H](CC(=O)NC3CCCCC3)O[C@@H](CO)[C@@H]1O2` the activity change (Venus) was -4.69% and the activity change (mCherry) was -3.33% (inactive).
For `O=C(Nc1cc(F)ccc1F)N[C@@H]1C=C[C@@H](CC(=O)N2CCc3ccccc3C2)O[C@@H]1CO`, the activity change (Venus) was -0.0639% and the activity change (mCherry) was -17.7% (inactive).
With `C[C@H](CO)N1C[C@H](C)[C@@H](CN(C)C(=O)c2cnccn2)Oc2ncc(Br)cc2C1=O` the activity change (Venus) was -0.956% and the activity change (mCherry) was 2.65% (inactive).
In the case of `CCCNC(=O)N(C)C[C@H]1Oc2cc(C3=CCCCC3)ccc2S(=O)(=O)N([C@H](C)CO)C[C@H]1C`, the activity change (Venus) is reported as -0.298% and the activity change (mCherry) is reported as -6.09% (inactive).
In the case of `Cc1ccccc1S(=O)(=O)N[C@H]1CC[C@H](CCn2cc(-c3ccc(F)cc3)nn2)O[C@H]1CO`, the activity change (Venus) is reported as -25.8% and the activity change (mCherry) is reported as -28.8% (inactive).
In the case of `C[C@H]1CCCCO[C@H](CN(C)S(=O)(=O)c2cn(C)cn2)[C@@H](C)CN([C@@H](C)CO)C(=O)c2cc(NC(=O)C3CCCCC3)ccc2O1`, the activity change (Venus) is reported as 4.42% and the activity change (mCherry) is reported as 9.05% (inactive).
In the case of `O=C(Nc1nccs1)[C@@H]1[C@@H](CO)[C@@H]2Cn3c(ccc(-c4cccnc4)c3=O)[C@@H]2N1CC1CC1`, the activity change (Venus) is reported as 2.33% and the activity change (mCherry) is reported as 16.6% (inactive).
With `COc1cccc(-c2cnc3c(c2)C(=O)N([C@H](C)CO)C[C@H](C)[C@@H](CN(C)Cc2ccc(C(=O)O)cc2)O3)c1` the activity change (Venus) was 12.8% and the activity change (mCherry) was 13.4% (inactive).
For `COc1ccccc1-c1cnc2c(c1)C(=O)N([C@H](C)CO)C[C@H](C)[C@@H](CN(C)C(=O)CC1CC1)O2`, the activity change (Venus) was -0.21% and the activity change (mCherry) was 5.06% (inactive).
With `O=C(C[C@H]1CC[C@H]2[C@@H](COC[C@@H](O)CN2Cc2ccccc2F)O1)NCc1ccccc1F` the activity change (Venus) was 2.5% and the activity change (mCherry) was -8.36% (inactive).
